Reference: PubChem BioAssay (NCI)
Compounds without any hit were thinned out: in the full panel of roughly 79,000, 15% have a hit. Active and inactive are the calls of the source. No stated cut-off is given here; in the data, active means growth inhibition above about 70%; inactive means the rest.

Assays:
[1] = NCI Yeast Anticancer Drug Screen. Data for the rad52 strain (AID 147);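 further: 0% = growth of vehicle-treated control cultures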; settings: S. cerevisiae rad52 mutant growth inhibition, active compounds read high
How it was run: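 Growth of repair-deficient yeast cells was compared between compound-treated and vehicle-treated cultures to give percent inhibition.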

[2] = NCI Yeast Anticancer Drug Screen. Data for the wt1 strain (AID 149);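 further: 0% = growth of vehicle-treated wt1 cultures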; settings: S. cerevisiae wt1 strain (SPY 50644) growth inhibition, active compounds read high
How it was run: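 Compounds are added to wt1 yeast cultures. Growth is then measured. Inhibition is expressed relative to vehicle-treated controls.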

[3] = NCI Yeast Anticancer Drug Screen. Data for the rad50EPP+ strain (AID 151);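 further: 0% = growth of vehicle-treated control cultures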; settings: S. cerevisiae rad50 mutant strain, active compounds read high
How it was run: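 Measured: growth inhibition of rad50EPP+ yeast. Reference: vehicle-treated controls. Screen uses strains with defined genetic alterations in DNA damage repair or cell cycle control.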

[4] = NCI Yeast Anticancer Drug Screen. Data for the mgt1 strain (AID 153); settings: S. cerevisiae mgt1 mutant growth inhibition, active compounds read high
How it was run: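 Compounds were applied to mgt1 mutant yeast, and growth was then compared against vehicle-treated control cultures to give percent inhibition.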

[5] = NCI Yeast Anticancer Drug Screen. Data for the rad50 strain (AID 155);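 further: 0% = growth of vehicle-only cultures of the same strain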; settings: S. cerevisiae rad50 strain growth inhibition, active compounds read high
How it was run: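 Inhibition values express reduced yeast growth in compound-treated cultures relative to vehicle-treated controls.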

[6] = NCI Yeast Anticancer Drug Screen. Data for the mec2-1 strain (AID 157); settings: S. cerevisiae mec2-1 strain, active compounds read high
How it was run: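 Compounds were applied to mec2-1 yeast cells. Their growth was then compared with that of vehicle-treated cultures to give growth inhibition.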

[7] = NCI Yeast Anticancer Drug Screen. Data for the rad14 strain (AID 159);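 further: 0% = growth of vehicle-treated control cultures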; settings: S. cerevisiae rad14 strain growth inhibition, active compounds read high
How it was run: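 A mutant yeast strain defective in DNA damage repair is treated with compound; inhibition of its growth is scored against untreated, vehicle-exposed cultures.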

[8] = NCI Yeast Anticancer Drug Screen. Data for the sgs1 mgt1 strain (AID 161);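 further: 0% = growth of cultures given vehicle only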; settings: S. cerevisiae sgs1 mgt1 strain, active compounds read high
How it was run: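 Growth of a repair-deficient yeast mutant was monitored after compound treatment and expressed as inhibition relative to vehicle-treated cultures.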

[9] = NCI Yeast Anticancer Drug Screen. Data for the CLN2oe strain (AID 163);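 further: 0% = growth of vehicle-only control cultures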; settings: S. cerevisiae CLN2oe strain, active compounds read high
How it was run: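 Cells of an engineered yeast line with disturbed cell-cycle regulation are treated with compound. Inhibition of growth is then calculated relative to the vehicle-treated reference.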

[10] = NCI Yeast Anticancer Drug Screen. Data for the cln2 rad14 strain (AID 165);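 further: 0% = growth equal to vehicle treated cultures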; settings: S. cerevisiae cln2 rad14 strain, active compounds read high
How it was run: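 Strain: cln2 rad14 yeast, altered in cell cycle control and DNA damage repair. Read-out: growth inhibition vs vehicle.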

[11] = NCI Yeast Anticancer Drug Screen. Data for the bub3 strain (AID 167); settings: S. cerevisiae bub3 mutant strain, active compounds read high
How it was run: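 Steps: expose the mutant yeast strain to compound; grow alongside vehicle-treated cultures; measure growth; express inhibition against the vehicle cultures.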

[12] = NCI Yeast Anticancer Drug Screen. Data for the wt2 strain (AID 169);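 further: 0% = growth of vehicle-treated yeast cultures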; settings: S. cerevisiae wt2 strain growth inhibition, active compounds read high
How it was run: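 Growth of compound-treated yeast is measured and expressed as inhibition relative to vehicle-only controls.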

[13] = NCI Yeast Anticancer Drug Screen. Data for the mlh1 strain (AID 171);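 further: 0% = growth of vehicle-treated control cultures of the same strain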; settings: S. cerevisiae mlh1 strain growth inhibition, active compounds read high
How it was run: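 Test agents were incubated with yeast bearing a defined DNA damage repair or cell cycle control alteration; values are growth inhibition normalised to vehicle-treated cultures.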

[14] = NCI Yeast Anticancer Drug Screen. Data for the sgs1 strain (AID 173);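 further: 0% = growth of vehicle-only control cultures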; settings: S. cerevisiae sgs1 mutant, active compounds read high
How it was run: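 Strain with an altered DNA repair or cell cycle pathway exposed to compound. Growth then measured. Value = inhibition versus vehicle control.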

[15] = NCI Yeast Anticancer Drug Screen. Data for the mlh1 rad18 strain (AID 175); settings: S. cerevisiae mlh1 rad18 strain growth inhibition, active compounds read high
How it was run: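 A repair-deficient yeast strain is exposed to test compound, and growth is scored relative to vehicle-treated controls.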

[16] = NCI Yeast Anticancer Drug Screen. Data for the rad18 strain (AID 177); settings: S. cerevisiae rad18 mutant growth inhibition, active compounds read high
How it was run: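 DNA-repair-defective yeast; compound treatment; growth inhibition scored against vehicle.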

[17] = at 5.0 µM (retest, dose inferred, filed as 0.5)
[18] = at 50.0 µM (retest, dose inferred, filed as 5.0)

Measured: growth inhibition

C[n+]1c(-c2ccc(/C=N/NC(=O)c3ccc(C(=O)N/N=C/c4ccc(-c5cn6ccccc6[n+]5C)cc4)cc3)cc2)cn2ccccc21
active: [3]; at 3.7 µM 86% | [3]; at 11.0 µM 94% | [3]; at 33.0 µM 94% | [3]; at 100.0 µM 94% | [4]; at 33.0 µM 84% | [4]; at 100.0 µM 71% | [5]; [18] 92% | [5]; at 50.0 µM 81.2% | [5]; at 100.0 µM 79% | [6]; at 100.0 µM 76% | [8]; at 50.0 µM 70.7% | [10]; [18] 78% | [11]; at 33.0 µM 70% | [11]; [18] 91% | [11]; at 100.0 µM 76% | [12]; at 33.0 µM 88% | [12]; at 100.0 µM 82% | [13]; at 100.0 µM 84% | [14]; at 33.0 µM 74% | [14]; at 100.0 µM 81% | [15]; [18] 96% | [15]; at 50.0 µM 92% | [16]; at 100.0 µM 70%
inactive: [1]; at 1.2 µM 5% | [1]; at 3.7 µM 14% | [1]; at 11.0 µM 29% | [1]; at 33.0 µM 54% | [1]; at 100.0 µM 60% | [2]; at 1.2 µM 9% | [2]; at 3.7 µM 16% | [2]; at 11.0 µM 26% | [2]; at 33.0 µM 25% | [2]; at 100.0 µM 25% | [3]; at 1.2 µM 69% | [4]; at 1.2 µM 13% | [4]; at 3.7 µM 22% | [4]; at 11.0 µM 42% | [5]; at 1.2 µM 6% | [5]; at 3.7 µM 10% | [5]; [17] 15% | [5]; at 11.0 µM 16% | [5]; at 33.0 µM 55% | [6]; at 1.2 µM 7% | [6]; at 3.7 µM 13% | [6]; [17] -7% | [6]; at 11.0 µM 23% | [6]; at 33.0 µM 41% | [6]; [18] 63% | [6]; at 50.0 µM 49.4% | [7]; at 1.2 µM -1% | [7]; at 3.7 µM 3% | [7]; at 11.0 µM 15% | [7]; at 33.0 µM 66% | [7]; at 100.0 µM 60% | [8]; [17] 24% | [8]; [18] 62% | [9]; at 1.2 µM -2% | [9]; at 3.7 µM 0% | [9]; at 11.0 µM 13% | [9]; at 33.0 µM 30% | [9]; at 100.0 µM 38% | [10]; [17] 16% | [10]; at 50.0 µM 51.4% | [11]; at 1.2 µM -5% | [11]; at 3.7 µM 2% | [11]; [17] -1% | [11]; at 11.0 µM 13% | [11]; at 50.0 µM 69.7% | [12]; at 1.2 µM 13% | [12]; at 3.7 µM 27% | [12]; at 11.0 µM 63% | [13]; at 1.2 µM 3% | [13]; at 3.7 µM 11% | [13]; at 11.0 µM 37% | [13]; at 33.0 µM 69% | [14]; at 1.2 µM 11% | [14]; at 3.7 µM 22% | [14]; at 11.0 µM 44% | [15]; [17] 50% | [16]; at 1.2 µM 10% | [16]; at 3.7 µM 17% | [16]; at 11.0 µM 55% | [16]; at 33.0 µM 55%
